# ssDAF-12 act = S. stercoralis DAF-12 activation, primary screen | AID 652126 | activation, % at 6.8 µM | HEK293 ssDAF-12/GRIP1 lit1-tk-luc reporter, luminescence; % of 3 µM dafachronic acid response | 370,000 compounds, 1% hits;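 active = activation above the mean over all tested compounds plus 3 SD, cut at about 0.9% in these data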
# DAX1 inh-1 = inhibits human nuclear receptor DAX1; P51843; HEK293 Gal4-DAX1 luciferase reporter, luminescence; inhibition, % at 6.75 µM; 340,000 compounds, 0.99% hits;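 active = inhibition above the mean over all tested compounds plus 3 SD, cut at about 4.2% in these data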;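 also: inhibition shows as a rise in luminescence from relieved DAX1 repression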
# Target sequence (P51843 207-470 limits assumed): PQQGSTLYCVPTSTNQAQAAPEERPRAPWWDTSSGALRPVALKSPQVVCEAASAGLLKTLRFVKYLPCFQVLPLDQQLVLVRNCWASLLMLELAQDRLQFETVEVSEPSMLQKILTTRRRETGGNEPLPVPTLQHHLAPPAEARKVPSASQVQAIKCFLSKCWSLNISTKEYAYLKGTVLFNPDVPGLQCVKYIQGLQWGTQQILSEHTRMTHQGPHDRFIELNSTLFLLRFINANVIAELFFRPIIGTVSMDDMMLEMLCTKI
# SMARCA2 activ = SMARCA2 function activation, primary screen. 370,000 compounds, 1% hits. MG213 cells, MMTV-luciferase reporter, dexamethasone, overnight. activation, % at 9.1 µM; in the data active = activation above about 7.8%
# hcDAF-12 act = activators of H. contortus DAF-12 nuclear receptor; HEK293 hcDAF-12 lit1-tk-luc reporter, luminescence; 0% DMSO, 100% Δ7-dafachronic acid; activation, % at 6.8 µM; 370,000 compounds, 1.4% hits;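 active = activation above the mean of all tested compounds plus 3 SD, cut at about 5.5% in these data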
# DAX1 inh-2 = inhibitors of DAX1 repression of SF-1 activated StAR promoter; 370,000 compounds, 1.1% hits; HEK293T StAR-luciferase reporter, SF-1/DAX-1 repression relief; inhibition, % at 6.8 µM; AID 652010;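 active = inhibition above the mean over all tested compounds plus 3 SD, cut at about 3.6% in these data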;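 also: higher inhibition means more luminescence from relief of DAX-1 repression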
# hgDAF12 agonist = agonists of H. glycines DAF-12 nuclear receptor; 370,000 compounds, 1.8% hits; HEK293 GAL4-hgDAF12 UAS-luciferase reporter, agonist luminescence; normalized to butyrate control; activation, % at 6.8 µM;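 active = activation above a cutoff set at the mean of all screened compounds plus 3 SD, cut at about 10% in these data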
# Numbers stand for hits; - = inactive; . = no result shown. Hits are enriched below; roughly 4.8% of the tested compounds scored in any of these assays.
SMILES,ssDAF-12 act,DAX1 inh-1,SMARCA2 activ,hcDAF-12 act,DAX1 inh-2,hgDAF12 agonist
Cc1cc(Nc2nc3ccccc3nc2Cl)n(-c2ccccc2)n1,-,-,-,-,-,-
O=C(O)Cc1sc(Nc2cccc3ccccc23)nc1-c1ccccc1,-,-,-,-,4.3,-
COc1ccc(Cl)cc1NC(=O)C1CCCO1 (centres undefined),-,-,-,-,-,-
CCN(CC)S(=O)(=O)c1ccc(NC2c3ccccc3C(=O)N2Cc2ccc3c(c2)OCO3)cc1 (centres undefined),-,-,-,-,-,-
Cc1cc(-c2nn3c(C)nnc3s2)ccc1NC(=O)C(C)(C)C,-,-,-,-,-,12
COc1ccc(C2=NN(CN3C(=O)C(=O)c4ccccc43)C(c3ccc(OC)cc3)C2)cc1 (centres undefined),-,-,-,-,-,11
CC1=[N+](CC(=O)c2ccccc2)CCn2cccc21,1.0,.,-,-,-,-
C/C(=N\Nc1nc(C(C)(C)C)cs1)c1ccc(O)cc1,-,-,-,5.8,-,-
CN(C)c1ccc(/C=C(\C#N)c2ccccn2)cc1,-,-,-,-,-,-
Cc1csc(NC(=O)Cn2nc(C)c([N+](=O)[O-])c2C)n1,2.9,-,-,-,-,-
COc1ccc(C(=O)NC2=NCCS2)cc1,-,-,-,-,-,12
CC(C)OC(=O)CSc1nnc2c3ccccc3n(C)c2n1,-,-,-,-,-,-
N#CCCn1c(=S)[nH]c2ccccc21,-,-,-,-,-,-
O=C1c2cc(O)cc(O)c2C(=O)c2c1cc(O)c([C@@H](CO)CCO)c2O,-,-,-,6.1,-,-
CCCc1nnc(NC(=O)CCC(=O)N2CCN(S(=O)(=O)c3ccc(C)cc3)CC2)s1,1.1,-,-,-,-,-
C/C(=N\NC(=O)c1cc(C)[nH]n1)c1ccc(-c2ccccc2)cc1,-,-,-,-,-,-
O=C(NCc1ccc(F)cc1)c1ccc(N2CCOCC2)c([N+](=O)[O-])c1,-,-,-,-,-,-
O=C(Nc1ccc(Cl)cn1)c1ccc(Oc2ccccc2)cc1,-,-,-,-,-,13
COC(=O)C[C@H]1CC[C@H]2[C@H](COc3ccc(NC(=O)Nc4ccccc4F)cc3C(=O)N2C)O1,-,.,7.9,-,-,-
Cc1ccc(NC(=S)c2ccncc2)c(C)c1,-,-,-,-,-,-
CCCCS(=O)(=O)N1CCN(C(=O)C(=O)c2cccc(C(F)(F)F)c2)CC1,-,.,-,-,-,-
N/C(Cc1cccs1)=N\OC(=O)COc1ccc(Cl)cc1Cl,-,-,-,-,-,13
Cc1ccc(C(=O)Nc2nnc(COCCO)s2)cc1,1.0,.,-,6.0,-,-
O=C(CSc1nc2ccccc2c(=O)n1CCCN1CCOCC1)N1CCN(c2ccccc2)CC1,-,-,-,-,-,-
c1csc(-c2nnc(N3CCCCCC3)c3ccccc23)c1,-,-,-,-,-,-
SMILES,ssDAF-12 act,DAX1 inh-1,SMARCA2 activ,hcDAF-12 act,DAX1 inh-2,hgDAF12 agonist
Cc1[nH]c2c([N+](=O)[O-])cccc2c1C,-,4.2,-,-,-,-
Nc1ccc(Cl)c[n+]1Cc1cccc2cccnc12,-,-,-,5.8,-,-
Cc1[nH]c2ccccc2c1CC(=O)Nc1ccc(Nc2ccncc2)cc1,2.1,.,-,-,-,-
CCc1nnc(NC(=O)COC(=O)CN2C(=O)c3ccccc3C2=O)s1,-,-,-,-,-,-
O=S(=O)(c1ccc(F)cc1)N1CCCc2nc(-c3ccc(Br)cc3)ccc21,-,.,-,-,-,-
CCOC(=O)c1cccc(NC(=O)c2ccccc2C)c1,-,-,-,-,-,11
Fc1ccc(-c2csc(N3CCOCC3)n2)cc1,-,-,-,-,-,-
Cc1cc(C(=O)CSc2nc3ccccc3[nH]2)c(C)n1C,1.1,-,-,-,3.7,11
COc1cc(C=O)ccc1OCc1c(C)noc1C,-,-,-,-,-,-
COc1ccc(/C=C/C(=O)O/N=C(\N)c2ccccc2)cc1OC,-,-,-,-,-,-
O=C(COC(=O)c1ccccc1O)NCCCc1ccccc1,-,-,-,-,-,-
O=C(C=Cc1ccccc1)c1cccs1,-,-,-,-,-,-
CCCC(=O)Nc1ccc(C2C(=O)c3ccccc3C2=O)cc1,-,-,-,-,-,-
O=C(COCC(=O)N/N=C/c1ccc(F)cc1)N/N=C/c1ccc(F)cc1,-,-,-,-,-,-
C#CCSc1nnc(-c2ccc(OC)cc2)o1,-,4.5,-,-,-,11.3
CC(C)NC(=O)C1CCN(C2CCN(C(=O)Cc3ccc4c(c3)OCO4)CC2)CC1,-,-,-,-,-,-
CCC1CCCCN1C(=O)c1ccc(OC2CCN(Cc3ccccn3)CC2)cc1 (centres undefined),-,-,-,-,-,11.2
CC(C)N(CCn1cnc2c([nH]c3ccccc32)c1=O)C(C)C,-,-,-,6.1,-,-
CCOC(=O)CC(NC(=O)CCc1c(C)nc2ncnn2c1C)c1ccc(OC(C)C)cc1 (centres undefined),-,-,-,-,-,-
COc1ccc(S(=O)(=O)Cc2ccc(C(=O)NC3CC3)o2)cc1,-,13,-,-,-,-
O=C1c2ccccc2C(=O)N1CCCc1c[nH]c2ccccc12,-,-,-,-,-,-
O=C(N/N=C/C1CCCCC1)c1ccccn1,-,-,-,6.3,-,12
CSc1nnc(-c2ccc([N+](=O)[O-])cc2)o1,-,-,-,-,-,-
O=C(Nc1ccc(OCC(=O)N2CCOCC2)cc1)Nc1cccc(Cl)c1,-,-,-,-,-,-
CSc1ccc(/C=C/C(=O)c2c(O)cc(C)oc2=O)cc1,-,6.6,-,-,-,-
SMILES,ssDAF-12 act,DAX1 inh-1,SMARCA2 activ,hcDAF-12 act,DAX1 inh-2,hgDAF12 agonist
Cc1noc(C)c1NC(=O)N(C)C[C@H]1OCCCC[C@@H](C)Oc2ccc(NC(=O)Nc3ccc(F)cc3)cc2C(=O)N([C@@H](C)CO)C[C@H]1C,-,5.1,-,-,-,-
O=C(CSc1nnc(Cc2ccccc2)o1)NC1CC2CCC1C2 (centres undefined),-,-,-,-,-,-
O=CNc1ccccc1Oc1ccccc1,-,-,-,-,-,-
O=C(COc1cc(Cl)c(Cl)cc1Cl)Nc1ccncc1,-,-,-,-,-,-
COc1ccccc1-c1nc(-c2ccc(C)nc2OC)no1,-,-,-,-,-,-
Cc1cc([N+](=O)[O-])nn1CCCC(=O)NC1CCCCC1,-,8.3,-,-,-,-
Cn1c(=O)c2c(nc(SCCN3CCOCC3)n2Cc2ccccc2Cl)n(C)c1=O,-,-,-,-,-,-
Clc1ccc(CONc2ncnc3nonc23)c(Cl)c1,-,-,-,-,-,11
